Screening results (PubChem BioAssay)
This is a sample that favours compounds with a hit; in the whole collection about 11% have one here.
ALDH1A1 inh: qHTS Assay for Inhibitors of Aldehyde Dehydrogenase 1 (ALDH1A1) | hit rate 7.3% among 220,000 | Purified ALDH1A1, NADH fluorescence, propionaldehyde substrate | Potency, µM (series often up to 75.3 µM), without a hit: at the highest dose activity, negative = inhibition, usual class: inhibitors; active = well fitted inhibition curve with a large enough effect, not every such curve was filed as active; inconclusive = small, poorly fitted or top-dose-only effect, or another doubt; inactive = no such curve, though single readings can be large or run the other way;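 also: potency is read from the fitted curve at half-maximal effect; plate controls were no enzyme wells and a reference inhibitor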
Target sequence (P00352 whole entry, looked up): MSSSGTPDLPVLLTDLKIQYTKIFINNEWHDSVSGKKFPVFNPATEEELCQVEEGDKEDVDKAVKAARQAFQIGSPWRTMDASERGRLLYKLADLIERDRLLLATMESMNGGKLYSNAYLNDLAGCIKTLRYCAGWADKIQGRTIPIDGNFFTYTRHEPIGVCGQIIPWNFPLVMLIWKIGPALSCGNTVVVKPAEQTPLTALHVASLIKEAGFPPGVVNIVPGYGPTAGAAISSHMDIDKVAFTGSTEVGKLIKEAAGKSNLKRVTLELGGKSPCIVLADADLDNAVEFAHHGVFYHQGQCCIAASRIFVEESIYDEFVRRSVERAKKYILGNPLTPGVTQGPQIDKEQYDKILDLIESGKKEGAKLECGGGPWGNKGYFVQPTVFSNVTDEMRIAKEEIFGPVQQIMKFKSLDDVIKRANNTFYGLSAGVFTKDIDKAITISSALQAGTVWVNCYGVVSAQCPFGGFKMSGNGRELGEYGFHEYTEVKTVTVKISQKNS
HPGD inh: qHTS Assay for Inhibitors of HPGD (15-Hydroxyprostaglandin Dehydrogenase); hit rate 4.3% among 150,000; purified HPGD, NADH fluorescence kinetic, PGE2 substrate; 15-hydroxyprostaglandin dehydrogenase [NAD(+)] (Homo sapiens), P15428; Potency, µM, without a hit: at the top dose activity change, negative = inhibition, most hits filed as inhibitors; active = well fitted inhibition curve with a large enough effect, not every such curve was filed as active; inconclusive = small, poorly fitted or top-dose-only effect, or another doubt; inactive = no such curve, though single readings can be large or run the other way; also: potency is read from the fitted curve at half-maximal effect
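20 nM HPGD preincubated 15 min at room temperature with compound in 50 mM Tris-HCl pH 8, 0.01% Tween 20. Started with 1 mM NAD+ and 30 uM prostaglandin E2; NADH fluorescence (360/450 nm) read 5 times over 30-s intervals, last minus first.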
IMPase inh: qHTS Assay for Identifying the Cell-Membrane Permeable IMPase Inhibitors; inhibition (IP1 accumulation), % at 46.1 µM; 120,000 tested, under 10 active; Inositol monophosphatase 1 (Rattus norvegicus), P97697; CHO-M1 cells, IP1 accumulation, HTRF TR-FRET ratio; active = well fitted curve in the direction sought with a large enough effect in the signal ratio, not every such curve was filed as active; inconclusive = small, poorly fitted or top-dose-only effect, or a change in a side signal; inactive = no such curve, though single readings can be large or run the other way; the % refers to the signal ratio;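 also: cells stimulated with carbachol in lithium chloride buffer; plate controls were DMSO basal wells for no effect and reference inhibitor wells for full effect; higher means more IMPase inhibition seen as more IP1 and lower FRET ratio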
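Cellular IMPase inhibition is scored as a rise in cytosolic IP1, detected by competitive TR-FRET between d2-labelled IP1 and a europium anti-IP1 antibody. M1-expressing CHO cells were stimulated with carbachol for 30 min at 37C, with lithium (50 mM LiCl) present in the buffer.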
IMPase Li inh: qHTS Assay for Identifying the Cell-Membrane Permeable IMPase Inhibitors: Potentiation with Lithium; CHO-M1 cells, IP1 TR-FRET (IP-One), carbachol + lithium; Potency, µM (doses to about 59.4 µM), inactives show at the top dose activity, negative = IMPase inhibition, actives largely listed as inhibitors; hit rate 0.35% among 210,000; AID 1457, 2008;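 also: IP1 builds up when IMPase is blocked and the TR-FRET signal falls; potency is read from the fitted curve at half-maximal effect; plate controls were basal vehicle for no effect and high inhibitor control for full effect; nearly all actives have a fitted effect of over 50% in size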
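CHO cells stably expressing M1 receptor (2000/well, cultured 16–30 h) treated 30 min at 37C with compound plus low lithium. Cytosolic IP1 by TR-FRET (665/620 ratio and 620 channel) after 10 min lysis; AC50 by Hill fit.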
ALOX12 inhib: qHTS Assay for Inhibitors of 12-hLO (12-human lipoxygenase); Polyunsaturated fatty acid lipoxygenase ALOX12 (Homo sapiens), P18054; purified 12-hLO, xylenol orange hydroperoxide absorbance; Potency, µM (titrated, usually from 57.1 µM), inactives show top-dose activity change, negative = inhibition, actives largely listed as inhibitors; hit rate 0.12% among 150,000; AID 1452, 2008; also: potency is read from the fitted curve at half-maximal effect; nearly all actives have a fitted effect of over 55% in size
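Hydroperoxide output read as Fe(III)-xylenol orange absorbance, 573-to-405 nm ratio, after 30 min reaction with 40 uM arachidonic acid. Enzyme: 150 nM purified human 12hLO, 15 min compound preincubation; 25 mM Hepes pH 7.0, room temperature.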
PNC assembly inh: High Content Assay for Compounds that inhibit the Assembly of the Perinucleolar Compartment; hit rate 3.1% among 140,000; activity change (PNC), negative = inhibition, % at 10 µM; PC3M PTB-GFP, PNC prevalence imaging, 16 h; stronger effect = lower value; AID 2417, 2010;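 active = readout at or below -70, meaning at least 70% loss of cells showing the perinucleolar compartment, a nuclear body marking cancer cells; inconclusive = readout between -30 and a set limit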;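 also: plate controls were DMSO wells for no effect and camptothecin positive control wells for full effect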
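Compounds are pinned in duplicate onto adhered PC3M cells stably expressing GFP-tagged PTB and incubated 16 h at 37 C. Cells are then fixed, nuclei stained with Hoechst, and PNC-positive cells counted.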
* = called active by the depositor; [ ] = dose if it differs, or a comment. Unless noted, calls follow the shape of the dose curve; as a rule, active = well fitted curve in the direction sought with a large enough effect; inconclusive = small, poorly fitted or top-dose-only effect, or another doubt; inactive = no such curve, though single readings can be large; an effect the other way counts as inactive or inconclusive. Unless noted, % is scaled to controls: 0 for no effect and ±100 for the full control effect.

COCCNCCOc1ccc(C)cc1[N+](=O)[O-] was read as ALDH1A1 inh -92.7% and IMPase Li inh -1.3%.
`Fc1c(F)c(F)c(N/N=C/c2c[nH]c3ccccc23)c(F)c1F` gave ALDH1A1 inh 31.6µM*, HPGD inh -4.0%, IMPase inh -2.8, IMPase Li inh 9.2%, ALOX12 inhib -1.8% and PNC assembly inh inconclusive.
For CC(C)CCn1c(O)c(N=Nc2ccccn2)c2ccccc21 the results were ALDH1A1 inh 0.355µM*, HPGD inh -10.3%, IMPase Li inh 11.0%, ALOX12 inhib -5.9% and PNC assembly inh inconclusive.
For O=C(NCC1CCN(S(=O)(=O)c2ccccc2)CC1)Nc1ccc(F)cc1F the results were ALDH1A1 inh -0.7%.
For CCC(NC(=O)/C(=C\c1ccc2c(c1)OCO2)NC(C)=O)C(=O)O (stereo not given) the results were ALDH1A1 inh 6.6%, HPGD inh -3.5%, IMPase Li inh 0.8%, ALOX12 inhib 2.8% and PNC assembly inh -125.2*.
Screening Cc1ccc(S(=O)(=O)/N=C2/NC(=O)/C(=C/c3ccc(Br)o3)S2)cc1 returned ALDH1A1 inh -11.3%, HPGD inh 14.1µM*, IMPase Li inh 4.6%, ALOX12 inhib inconclusive and PNC assembly inh inconclusive.
COc1ccc(S(=O)(=O)N(CC(=O)Nc2cccnc2)c2ccc(Cl)cc2)cc1 was read as IMPase inh 3.7.
For Cc1ccc(S(=O)(=O)N2CCCN(S(=O)(=O)c3ccc4ccccc4c3)CC2)cc1 the results were ALDH1A1 inh -2.8%, HPGD inh -14.7%, IMPase inh -7.6, IMPase Li inh 3.8%, ALOX12 inhib 6.1% and PNC assembly inh -100.0*.
Screening COc1ccccc1-n1cnc2cc(C(=O)NC3CCCC3)ccc21 returned ALDH1A1 inh 3.2%, HPGD inh 15.8µM*, IMPase inh -9.5, IMPase Li inh 14.0%, ALOX12 inhib 1.8% and PNC assembly inh 10.1.
For COc1ccc(NC(=O)CSc2ccccc2)c(OC)c1 the results were ALDH1A1 inh 4.0%, HPGD inh -28.0%, IMPase inh 4.7, IMPase Li inh 2.0%, ALOX12 inhib 6.4% and PNC assembly inh -81.2*.
For N=C(N)c1ccc(/C=C\c2ccc(C(=N)N)cc2)cc1 the results were ALDH1A1 inh inconclusive, HPGD inh inconclusive, IMPase Li inh 5.3% and ALOX12 inhib -3.2%[11.4 µM].
For Cc1nnc(SCc2c(Cl)cccc2[N+](=O)[O-])s1 the results were ALDH1A1 inh -2.6% and IMPase Li inh 8.6%.
CCOC(=O)C1CCN(S(=O)(=O)c2ccc(C(C)=O)cc2)CC1 was read as ALDH1A1 inh -1.2%, HPGD inh -12.5%, IMPase inh 1.1, IMPase Li inh -12.1%, ALOX12 inhib -2.4% and PNC assembly inh -100.0*.
`CCNS(=O)(=O)c1ccc(NC(=O)Nc2ccccc2OC)cc1` gave ALDH1A1 inh 24.9% and IMPase Li inh -0.7%.
NC1=C(c2ccc(F)cc2)C(=O)CS1 was read as ALDH1A1 inh 20µM*, HPGD inh 6.31µM*, IMPase inh -8.5, IMPase Li inh 16.9%[38.3 µM], ALOX12 inhib -16.0% and PNC assembly inh inconclusive.
Screening COc1ccc(N2CCN(C(CNS(=O)(=O)c3cccs3)c3cccnc3)CC2)cc1 (stereo not given) returned ALDH1A1 inh -17.6%, HPGD inh -7.7%, IMPase inh -5.2, IMPase Li inh 14.6%[38.3 µM], ALOX12 inhib -2.6% and PNC assembly inh 11.0.
For COC(=O)c1ccc(-c2ccc(C(c3c(C)[nH][nH]c3=O)c3c(C)[nH][nH]c3=O)o2)cc1 the results were ALDH1A1 inh 3.55µM* and IMPase Li inh 9.8%.
COc1cc(C2c3c(-c4cc(C)cc(C)c4O)n[nH]c3C(=O)N2CCCO)cc(OC)c1OC (stereo not given) was read as ALDH1A1 inh 9.0%, HPGD inh 13.8%, IMPase inh 5.1, IMPase Li inh -1.3%[38.3 µM], ALOX12 inhib -1.5% and PNC assembly inh -100.0*.
